Measurements from PubChem BioAssay (NCI).
The panel holds about 83,000 compounds, 20% with a hit somewhere; the sample as a whole holds those more often.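 Compound tested at a single concentration for 48 hours in 96-well plates; a percent growth value below 10 was scored as active.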 Unmarked numbers belong to inactive results. The source made the active and inactive calls.

Test system: RXF 393 renal
Assay: NCI-60 one-dose screen, 48 h (100 = growth as untreated, 0 = no growth, -100 = all killed)
Settings: 10 µM unless noted

Row | SMILES | growth
1 | C[C@H](c1nc2ccc(C#N)cc2[nH]1)[C@H]1CC[C@H]2[C@@H]3CCC4=CC(=O)CC[C@]4(C)[C@H]3CC[C@]12C | 64.3%
2 | O=c1cc(C(F)(F)F)c2cc(-c3cc4ccccc4c(=O)o3)c(O)cc2o1 | 86.3%
3 | Nc1ccc(-c2ccncc2)cc1NC(=O)N1CCCC1 | 100%
4 | COc1cccc(-c2cn3nc(-c4cn(C)c5ccccc45)sc3n2)c1 | 104%
5 | CC(C)(C)c1ccc(S(=O)(=O)Oc2ccc(-c3sc4cc(OS(=O)(=O)c5ccc(C(C)(C)C)cc5)ccc4c3C(=O)c3ccc(OCCN4CCCCC4)cc3)cc2)cc1 | 103%
6 | CCN(CC)CCn1c2ccc(OC)cc2c2sc3cc(O)ccc3c(=O)c21 | 27.5%
7 | C=C1C(=O)O[C@H]2[C@H]1CC/C(COC(=O)NCc1ccc(Cn3c(=O)sn(-c4ccc(I)cc4)c3=O)cc1)=C\CC[C@@]1(C)O[C@@H]21 | 61.2%
8 | O=C(Nc1nc(Cl)nc(Nc2ccc(N3CCOCC3=O)cc2)n1)c1ccc(Cl)s1 | 91.3%
9 | COc1cc(OC)c2c(=O)c3c(CC=C(C)C)cc(OC)c(O)c3oc2c1 | 100%
10 | O=S(=O)(Nc1cc(Sc2nc3ccccc3s2)c(O)c2ccccc12)c1ccc2ccccc2c1 | 104%
11 | Nc1cccc(-c2ccc(COc3ccc(CC4SC(=O)NC4=O)cc3)cc2)c1 (centres undefined) | 77.7%
12 | COc1ccc(-c2nc(SCC(=O)Nc3nc4ccc(C)cc4s3)[nH]c(=O)c2C#N)cc1OC | 113%
13 | C=C1C(=O)O[C@@H]2C3C(=C(C)CC[C@@H]12)CC1O[C@]13C (some centres undefined) | 91.6% [6.75 µM]
14 | COc1cccc(CNc2c3ccccc3nc3ccccc23)c1OC | 29.9%
15 | Nc1c(Cl)cc(/C=C2\C=Cc3ccccc32)cc1Cl | 103%
16 | CSc1ccc2c3c(n(C[C@H](O)CO)c(=O)c2c1)-c1ccccc1C3=O | 79.7%
17 | COc1cc(-c2ccc[nH]2)[nH]c1/C=C1\N=C(C)C(CC(=O)OCC(C)(C)C)=C1C | -82.3% (active)
18 | Brc1ccc(Nc2nc(Nc3cnc4ccccc4c3)c3[nH]cnc3n2)cc1 | 75.8%
19 | CS(=O)(=O)Nc1cc(-c2ccc3ncnc(Nc4ccc(F)c(Cl)c4)c3c2)ccc1Cl | 22%
20 | CSc1ccc2c3c(n(CCCn4ccnc4)c(=O)c2c1)-c1ccccc1C3=O | 46.3%

Row | SMILES | growth
21 | O=C(/C=C/c1cn(-c2ccccc2)nc1-c1ccccc1)CCC(=O)NO | 102%
22 | O=C(/C=C/c1ccccc1)c1cccc2ccccc12 | 12.4%
23 | CCOC(=O)/C=C1\S/C(=N\Nc2cc(=O)[nH]c3ccc(Br)cc23)N(c2ccccc2)C1=O | 35.2%
24 | CC(=O)c1ccc(-n2cc(CN3CCN(c4cc5c(cc4F)c(=O)c(C(=O)O)cn5C4CC4)CC3)nn2)cc1 | 72%
25 | CS(=O)(=O)Nc1cc(-c2ccc3ncnc(Nc4ccc(OCc5ccccn5)c(Cl)c4)c3c2)cnc1Cl | -31.4% (active)
26 | COc1ccc2c(c1)c(-c1nc(-c3ccc4ccccc4c3)cs1)cn2C | 69.1%
27 | CCOC(=O)c1c(C)nc2ccccc2c1/C=C/c1ccc(F)cc1 | 101%
28 | CC1(C)N=C(N)N=C(N)N1c1ccc(S(=O)(=O)Nc2nccs2)cc1 | 105%
29 | COC(=O)c1sccc1-c1cc(O)c(C(=O)Nc2ccccc2)s1 | 115%
30 | CCOC(=O)NC(=S)n1oc(=O)c2ccccc21 | 111%
31 | O=C1CCC(C(=O)N/N=C/c2cc(F)ccc2F)N1 (centres undefined) | 108%
32 | COc1ccccc1/C=C/C(=O)Nc1ccc(F)cc1 | 102%
33 | COc1ccc(/C=N/Nc2c3ccccc3nc3ccccc23)cc1 | 103%
34 | O=[N+]([O-])c1ccccc1Sc1ccccc1[N+](=O)[O-] | 98.1%
35 | C[C@@H]1CN(c2cnc(C(=O)Nc3cc(F)cc4cccnc34)cn2)C[C@H](C)N1 | 39.8%
36 | CC1(C)CC[C@]23CC[C@]4(C)[C@H](CC[C@@H]5[C@@]6(C)C/C(=C/O)C(=O)C(C)(C)[C@@H]6CC[C@]54C)[C@H]2[C@H]1OC3 | 121%
37 | c1cc(OCCCCCOc2cccc(-c3nc4ccccc4[nH]3)c2)cc(-c2nc3ccccc3[nH]2)c1 | 6.51% (active)
38 | O=CN1N=C(c2cccc(Nc3ccnc4cc(Cl)ccc34)c2)CC1c1ccc(Cl)cc1 (centres undefined) | -4.85% (active)
39 | COc1ccc(/C=C2\c3cc(OC)c(OC)c(OC)c3CC[C@@H]2O)cc1F | 8.31% (active)
